Measurements as given in PubChem BioAssay (NCATS).
Values without a mark were called inactive. Records with an inconclusive call do not appear. Calls of active or inactive are those of the source. Calls come from the whole dose curve; as a rule, active = well fitted curve in the direction sought with a large enough effect; inconclusive = small, poorly fitted or top-dose-only effect, or another doubt; inactive = no such curve, though single readings can be large or run the other way.

molecular target: Protein phosphatase 1D (Homo sapiens) (UniProt O15297); test: Rhodamine-PBP qHTS Assay for Modulators of WT P53-Induced Phosphatase 1 (WIP1) (AID 1347425); conditions: recombinant WIP1, Rhodamine-PBP phosphate fluorescence, real-time; series mostly up to 57.5 µM; activity change, negative = inhibition: at the top concentration; note: % of control where 0% means no effect
Sequence (O15297 whole entry, looked up): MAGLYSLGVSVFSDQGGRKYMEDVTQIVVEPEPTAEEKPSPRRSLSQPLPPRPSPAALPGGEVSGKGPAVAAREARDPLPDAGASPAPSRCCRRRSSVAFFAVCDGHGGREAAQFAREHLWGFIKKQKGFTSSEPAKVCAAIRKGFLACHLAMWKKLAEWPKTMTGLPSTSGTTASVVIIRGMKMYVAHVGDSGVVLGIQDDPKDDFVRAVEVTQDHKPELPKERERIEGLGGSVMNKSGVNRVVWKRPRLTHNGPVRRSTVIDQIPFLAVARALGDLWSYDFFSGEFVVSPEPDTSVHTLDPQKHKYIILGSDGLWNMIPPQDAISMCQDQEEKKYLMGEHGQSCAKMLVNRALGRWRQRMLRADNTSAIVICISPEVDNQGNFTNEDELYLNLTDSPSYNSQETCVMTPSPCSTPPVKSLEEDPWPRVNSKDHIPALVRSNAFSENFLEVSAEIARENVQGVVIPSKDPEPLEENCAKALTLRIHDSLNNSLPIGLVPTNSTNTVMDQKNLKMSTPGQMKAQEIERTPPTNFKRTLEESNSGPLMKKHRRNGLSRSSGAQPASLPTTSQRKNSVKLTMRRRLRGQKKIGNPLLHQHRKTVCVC
How it was run: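 5 nM WIP1 + 10 uM Rh-PBP, 50 mM Tris pH 7.5, 30 mM MgCl2, 1 mM TCEP, 0.1 mM EGTA, BSA; cpds pinned, 1 hr RT; + 10 uM phosphopeptide; fluorescence 1-min reads x 11 min; delta = f1 - f0.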

Structure (SMILES) | activity change, negative = inhibition
O=S(=O)(O)c1cc(I)c(O)c2ncccc12 | -0.927%
CC(CN1c2ccccc2Sc2ccccc21)N(C)C (centres undefined) | -0.969%
CC(=O)Oc1ccc(C2(c3ccc(OC(C)=O)cc3)C(=O)Nc3ccccc32)cc1 | 8.51%
COCCOC(=O)C1=C(C)NC(C)=C(C(=O)OC/C=C/c2ccccc2)C1c1cccc([N+](=O)[O-])c1 (centres undefined) | -8.72%
NC(=O)NNc1ccccc1 | 2.33%
Nc1ncnc2c1ncn2[C@@H]1O[C@H](CO)[C@@H](O)[C@H]1O | -0.618%
CC(C)c1c(C(=O)Nc2ccccc2)c(-c2ccccc2)c(-c2ccc(F)cc2)n1CC[C@@H](O)C[C@@H](O)CC(=O)O | -7.11%
OCC(CO)N[C@H]1C[C@](O)(CO)[C@@H](O)[C@H](O)[C@H]1O | 0.772%
Cc1cccc(Nc2cc(Cl)nc(SCC(=O)O)n2)c1C | -15.8%
C[C@H](N)[C@H](O)c1cccc(O)c1 | 3.09%
Oc1cn2c(n1)Nc1ccc(Cl)c(Cl)c1C2 | 15.1% [at 23.8 µM]
CCOC(=O)[C@H](CCc1ccccc1)N[C@@H](C)C(=O)N1C(=O)N(C)C[C@H]1C(=O)O | 6.26%
O=C1O[C@H](CO)[C@@H](O)[C@H](O)[C@H]1O | 9.42%
C[C@@H]1CN(c2c(F)c(F)c3c(=O)c(C(=O)O)cn(C4CC4)c3c2F)C[C@H](C)N1 | 9.97% [at 23.8 µM]
O=C1N=C(O)CN1/N=C/c1ccc(-c2ccc([N+](=O)[O-])cc2)o1 | -21.9%
CN1CCOC(c2ccccc2)c2ccccc2C1 (centres undefined) | 0%
C[C@](N)(Cc1ccc(O)cc1)C(=O)O | -0.695% [at 4.81 µM]
O=C1Nc2ccc(Cl)cc2[C@@](C#CC2CC2)(C(F)(F)F)O1 | -20.1%
O=C1O[C@H]([C@@H](O)CO)C(O)=C1O | -2.4%
C[C@]12CC[C@@H]3c4ccc(O)cc4CC[C@H]3[C@@H]1CC[C@@H]2OC(=O)CCC1CCCC1 | -8.58%
NCCNCCNCCN | 4.77%
OCCN1CCN(CCCN2c3ccccc3Sc3ccc(Cl)cc32)CC1 | 13.9%
CCC(=O)Nc1ccc(O)cc1 | -0.395%
CCN(CC)CCCC(C)Nc1c2ccc(Cl)cc2nc2ccc(OC)cc12 (centres undefined) | -0.108%
O=c1cc(CO)occ1O | -2.91%
COc1ccc2[nH]c(S(=O)Cc3ncc(C)c(OC)c3C)nc2n1 (centres undefined) | 9.01%
CCCc1c(OCCCCc2nn[nH]n2)ccc(C(C)=O)c1O | -11.6%
CC1=C(C/C=C(\C)CCC[C@H](C)CCC[C@H](C)CCCC(C)C)C(=O)c2ccccc2C1=O | 4.2%

tested on: not listed separately; test: Validation qHTS assay for inhibitors of Activation Induced Cytidine Deaminase (AID): UDG Counterscreen signal (AID 1347427); conditions: biochemical UDG counterscreen, fluorescence signal; series mostly up to 115 µM; activity, negative = inhibition: at the top concentration; note: potency is the fitted concentration of half-maximal effect; for activity, negative = inhibition: 0% is about no effect
How it was run: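 Fluorescence at 560 nm excitation, 665 nm emission reports UDG signal after 250 mM NaOH (2x) addition and 30 min. Enzymes (AID 1 uM, UDG 2 U/mL, at 4/3x) preincubated 10 min with compound, then 4 h with 4x 250 nM DJC20/DJC23 substrate at room temperature.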

Structure (SMILES) | activity, negative = inhibition [%] | Potency
CC(CN1c2ccccc2Sc2ccccc21)N(C)C (centres undefined) | -1.92 | 
COCCOC(=O)C1=C(C)NC(C)=C(C(=O)OC/C=C/c2ccccc2)C1c1cccc([N+](=O)[O-])c1 (centres undefined) | 1.96 | 
Nc1ncnc2c1ncn2[C@@H]1O[C@H](CO)[C@@H](O)[C@H]1O | 14.5 | 
Cc1cc(N)c2ccccc2[n+]1CCCCCCCCCC[n+]1c(C)cc(N)c2ccccc21 |  | 89.1 µM (active)
N=c1c[n+](N2CCOCC2)[n-]o1 | -1.26 | 
CC(C)(C)c1onc(OCP(=O)(O)O)c1CC(N)C(=O)O (centres undefined) |  | inactive
O=C1N=C(O)CN1/N=C/c1ccc(-c2ccc([N+](=O)[O-])cc2)o1 | 11 | 
C[C@](N)(Cc1ccc(O)cc1)C(=O)O | 5.85 | 
CC(C)(C)[C@]1(O)CCN2C[C@H]3c4ccccc4CCc4cccc(c43)[C@@H]2C1 |  | inactive
OCCN1CCN(CCCN2c3ccccc3Sc3ccc(Cl)cc32)CC1 | 0.479 | 
CCN(CC)CCCC(C)Nc1c2ccc(Cl)cc2nc2ccc(OC)cc12 (centres undefined) | -3.8 | 
